In all, about 38,000 compounds went through this assay and about 1,200 (3.2%) showed an effect of 50% or more. The median lay at about -58%. This is one part of a sample in which strong results are shown more often than they occur.

For this test, the system named is Plasmodium falciparum. In words: Calibr Malaria Delayed Death Assay SOP. Type of test: functional, organism-based. The arrangement: scale not given: in the data most compounds retested in dose-response had high values. As to conditions: concentration 4.99e-06 (unit not given; other assays of the set use mol/L).
For the compound `CN(Cc1cc(Br)cs1)Cc1nnsc1Cl`, the “Percent Effect” value is on record as -124.6%.

Turning to `CN1CCc2c1nc1c(c2N)CCC1`, the “Percent Effect” value is recorded as -63.1%.

Regarding `COCCN(Cc1ccoc1)S(=O)(=O)c1cccc(C(F)(F)F)c1`, the “Percent Effect” value is given as -154.4%.

Take `Cn1cnnc1CCC(=O)N1CCCC(OCc2cccnc2)C1` (configuration not stated): the “Percent Effect” value is -207.3%.

In the case of `COc1ccc(-c2nc3c([nH]2)CCCNC3=O)cc1OC`, the “Percent Effect” value was determined as -190.2%.

For the compound `Cc1ccc(CC(=O)NCC(Cc2ccc(F)cc2)C(N)=O)cn1` (configuration not stated), the “Percent Effect” value is -64.69%.

With `CN(C)c1ncccc1CNS(=O)(=O)c1cc(F)ccc1F`, the “Percent Effect” value is recorded as -126.3%.

Turning to `CSCC(=O)N(Cc1ccccn1)Cc1ccccc1C`, the “Percent Effect” value was -232.7%.

`CC(CNC(=O)c1ccco1)N1CCc2sccc2C1` (configuration not stated): the “Percent Effect” value worked out at -89.83%.

With `CC(C)c1nccc(C2(c3ccccc3Cl)CCNCC2)n1`, the “Percent Effect” value is 83.06%.

With `CCN(c1ccc(C(=O)NCc2cc[nH]n2)cc1)C(C)C`, the “Percent Effect” value came out at 57.8%.

With `O=C(NCCN1CCOC1=O)c1cnc(-c2cccnc2)nc1`, the “Percent Effect” value is -89.05%.

In the case of `CCC(NC(=O)CNCC(F)(F)F)c1cc(F)ccc1F` (configuration not stated), the “Percent Effect” value is -157%.

As for `COC(=O)c1ccc(N2CCN(CC(=O)NC(N)=O)C(C)C2)cc1` (configuration not stated), the “Percent Effect” value is -25.15%.

`Cc1cccc(-n2cc(CN3CCN(C)[C@@H]4CS(=O)(=O)C[C@@H]43)cn2)c1`: the “Percent Effect” value is reported as -99.09%.

Turning to `COc1ccc(CN2CCC(O)(CN3CCCCC3)C2)c(C)c1` (configuration not stated), the “Percent Effect” value is on record as 66.37%.

As for `C=C(C)CN1CCC(NC(=O)Nc2ccc(F)c(C(N)=O)c2)CC1`, the “Percent Effect” value was -90.89%.

For the compound `COc1ccccc1CC1CCCN(CCN2CCOC2=O)C1` (configuration not stated), the “Percent Effect” value was 47.59%.

Turning to `Cc1cccc(CN(C(=O)CCn2cncn2)C(C)C)c1`, the “Percent Effect” value is -52.83%.

For `Cc1cc(Br)ccc1NCc1ccc(C(=O)N(C)C)[nH]1`, the “Percent Effect” value is given as -35.81%.

Turning to `CC(CN1CC[C@@H]2CCCC[C@@H]2C1)n1cnc2ccccc21` (some centres not stated), the “Percent Effect” value was -12.48%.

`O=C(Nc1ccccc1)[C@H]1C[C@@H]2CN(C(=O)Nc3ccccc3)C[C@H]1O2`: the “Percent Effect” value is 18.72%.

Consider `O=C(c1cnc2ccc(Cl)cc2c1NCc1ccco1)N1CCCCC1`, for which the “Percent Effect” value was -150.7%.

For `COCC(=O)N1CCC2(CCCN(Cc3cc(OC)ccc3F)C2)C1` (configuration not stated), the “Percent Effect” value is on record as -77.74%.

As for `Cc1occc1CNc1ncccc1S(N)(=O)=O`, the “Percent Effect” value is on record as -160.3%.

Take `CNc1nnc(SCc2nnc(C(C)(C)C)o2)s1`: the “Percent Effect” value is -74.95%.

In the case of `CCCn1ncc(CN2CCCCC2CCCOC)c1C` (configuration not stated), the “Percent Effect” value is -4.874%.

For the compound `CC(Cn1cccn1)NC(=O)N1CCN(Cc2cccnc2)CC1` (configuration not stated), the “Percent Effect” value is -145.3%.

As for `C[C@@H]1CN(C2(C(=O)N3CCOCC3)Cc3ccccc3C2)C[C@H](C)O1`, the “Percent Effect” value is recorded as -24.87%.

For the compound `CC(=O)N1CCO[C@@H]2CN(Cc3ccccc3Cl)C[C@@H]2C1.O=C(O)C(F)(F)F`, the “Percent Effect” value stood at -110.8%.

For the compound `CN1CCN(c2ccc(Cl)cc2NC(=O)c2ccco2)CC1`, the “Percent Effect” value is listed as 41.12%.

For `Cc1nn(C)c(C)c1CN(C)C(C(=O)O)c1ccc(F)cc1F` (configuration not stated), the “Percent Effect” value is recorded as -28.09%.

For `O=C(c1cccnc1)N1CC(S(=O)(=O)c2ccc(Cl)cc2)C1`, the “Percent Effect” value was determined as -41.36%.

As for `COc1ccccc1OC1CCN(Cc2ccc(N(C)C)nc2)CC1`, the “Percent Effect” value is listed as -79.91%.

As for `CC(C)Nc1ncccc1C(=O)NCc1ncc[nH]1`, the “Percent Effect” value is on record as -116.1%.

For `CCn1ncnc1CN1CCC(CNC(=O)c2cccc(C)c2)C1` (configuration not stated), the “Percent Effect” value worked out at -152.4%.

For `CC(=O)NCCOc1cccc(Br)c1`, the “Percent Effect” value is given as -82.47%.

For `O=C(Cn1nc(C(F)(F)F)c(Br)c1C1CC1)N1CCOCC1`, the “Percent Effect” value was -21.49%.

`COc1ccc(C(C)NCc2c[nH]nc2C)cc1OC.Cl` (configuration not stated): the “Percent Effect” value was -66.18%.

In the case of `Cc1ccccc1-c1noc(CN2CCn3c(nnc3C3CC3)C2)n1`, the “Percent Effect” value is recorded as 50.31%.

On to `CCOc1cccc(CNC(C)c2ccc(-n3ccnc3)cc2)c1O` (configuration not stated), for which the “Percent Effect” value is 74.87%.

As to `O=C1NCC2(CCCN(Cc3ccccc3OCCO)C2)O1` (configuration not stated), the “Percent Effect” value is recorded as -55.51%.

Consider `COc1cc(N2CC[C@H](O)[C@@H]2Cc2ccccc2)ncn1`, for which the “Percent Effect” value was determined as -143.1%.

For the compound `Cc1cccc(N2CCN(CCS(=O)(=O)c3ccc(Br)cc3)CC2)c1C`, the “Percent Effect” value is reported as -66.5%.

For `COC(=O)CC(C1=Cc2ccccc2OC1)c1oc(C)cc(=O)c1O` (configuration not stated), the “Percent Effect” value is -54.1%.

Turning to `COc1ccc(NC(=O)Nc2cnc(N3CCN(C)CC3)nc2)cc1Cl`, the “Percent Effect” value was found to be 87.5%.

Consider `CN(C)[C@H]1CCCCN(Cc2ccccc2Cn2cccn2)C1`, for which the “Percent Effect” value is 49.71%.

`Cn1cnc(S(=O)(=O)N2CC3(CCN(c4ccccc4)C3)C2)c1.O=C(O)C(F)(F)F`: the “Percent Effect” value is 1.109%.

As for `OCC1(O)CCCN(Cc2ccccc2OCCc2ccccc2)CC1` (configuration not stated), the “Percent Effect” value was determined as 64.9%.

For the compound `CC(NC1CCN(CCS(C)(=O)=O)CC1)c1ccc(Cl)cc1` (configuration not stated), the “Percent Effect” value came out at 56.47%.

For `CC(C)c1ccc(CN2CCC3(CCCN(c4nncs4)C3)C2)cc1.O=C(O)C(F)(F)F` (configuration not stated), the “Percent Effect” value stood at 73.03%.

With `O=C(NCc1cccnc1N1CCc2ccccc2C1)c1cc(=O)[nH][nH]1`, the “Percent Effect” value amounted to -96.6%.

As for `CC(C)(C)n1cc(C2=CCN(CCN3CCCCCC3)CC2)cn1`, the “Percent Effect” value is 70.18%.

Turning to `Cn1ccnc1CN1CCC(Cn2cc(-c3ccncc3)nn2)CC1`, the “Percent Effect” value was found to be -74.11%.

For the compound `CN(C)CCNC(=O)C1Cc2nc(-c3ccsc3)sc2N1CC1CC1.O=C(O)C(F)(F)F` (configuration not stated), the “Percent Effect” value is listed as 9.733%.

`COc1ccc(C(C)NCc2ccsc2)cc1Cn1cccn1` (configuration not stated): the “Percent Effect” value is given as 71.68%.

In the case of `O=C(NCc1nnc2n1CCCC2)c1cn(-c2ccccc2)nn1`, the “Percent Effect” value was -72.42%.

For the compound `CC(C)NC(=O)[C@@H]1C[C@H]2NCC[C@H]2O1.Cl`, the “Percent Effect” value is -114.2%.

Take `CC(C)(O)CSCCNC(=O)c1ccc(F)cc1Cl`: the “Percent Effect” value was -61.07%.

Consider `COc1c(C)cnc(CN(C)C2CCOC3(CCOCC3)C2)c1C` (configuration not stated), for which the “Percent Effect” value is listed as -5.784%.

`COc1ccc(CCNC(=O)NC2CCCC2)cc1OC`: the “Percent Effect” value is on record as -80.35%.

As for `CC(C)(C)OCC1CN(CC2CC2)S(=O)(=O)c2cnccc2O1` (configuration not stated), the “Percent Effect” value is recorded as -18.82%.

For `CN(C)C[C@@H]1CN(Cc2ccccc2C#N)C[C@@H]1CO`, the “Percent Effect” value is on record as -49.24%.

As for `Cn1cc(C2CC(=O)NC23CCN(C(=O)C2CC=CC2)CC3)cn1` (configuration not stated), the “Percent Effect” value is given as -79.79%.

`CN(Cc1ccon1)c1nc(-c2ccccn2)nc2c1CCNCC2`: the “Percent Effect” value was 75.26%.

Turning to `Cc1csc(CNC(=O)NCC(O)c2ccc(F)c(F)c2)n1` (configuration not stated), the “Percent Effect” value was 2.8%.

Consider `COc1nccc(N2CC[C@H](N3CCOCC3)[C@H](CCCO)C2)c1C#N`, for which the “Percent Effect” value is listed as -24.24%.

In the case of `CN1CCN(C(=O)c2occc2CN2C(=O)Cc3ccccc32)CC1`, the “Percent Effect” value amounted to 53.65%.

Turning to `CCCn1ncc(CN2C[C@@H]3CCCN3C[C@H]2Cc2ccccc2)c1C`, the “Percent Effect” value stood at 55.8%.

Take `CCSc1ncc(CN2CCC(O)(CN3CCOCC3)C(C)(C)C2)cn1` (configuration not stated): the “Percent Effect” value turned out to be 16.41%.

On to `CCC[C@H]1CN(S(=O)(=O)c2ccccc2)C[C@@H]1N`, for which the “Percent Effect” value was 16.03%.

Consider `c1cc(CNCCc2cn3ccccc3n2)c2c(c1)OCCCO2`, for which the “Percent Effect” value turned out to be -61.04%.

Source of the values: ChEMBL document CHEMBL3988442, “University of Dundee, Small-Polar-MMV Screening Library” (2021).
